# Bioassay records deposited in PubChem BioAssay by National Center for Advancing Translational Sciences (NCATS).
# ATXN2 expr inh – reduces ATXN2 reporter expression in HEK-293 cells; HEK-293 ATXN2-luciferase reporter, luminescence, 24 h; Potency, µM (series often up to 57 µM), hits mostly inhibitors; 360,000 compounds, 0.72% hits; AID 1745845; further: nearly all actives have a fitted effect of over 55% in size
#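 qHTS (up to 57 uM final) was run with 24 h compound exposure of reporter cells at 37 °C. Each well was multiplexed: SteadyGlo luminescence measured ATXN2-luciferase expression after a fluorogenic Gly-Phe-AFC viability readout (25 uM final).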
# D3 antag – blocks the human D3 dopamine receptor. max response, negative = inhibition, %. D3R cells, DiscoveRx beta-arrestin luminescence, antagonist mode; active compounds read low. P35462. 360,000 compounds, 2.5% hits; in the data active means max response below about -50%; inconclusive means no clear call, values can overlap the other calls
# Target sequence (P35462 whole entry, looked up): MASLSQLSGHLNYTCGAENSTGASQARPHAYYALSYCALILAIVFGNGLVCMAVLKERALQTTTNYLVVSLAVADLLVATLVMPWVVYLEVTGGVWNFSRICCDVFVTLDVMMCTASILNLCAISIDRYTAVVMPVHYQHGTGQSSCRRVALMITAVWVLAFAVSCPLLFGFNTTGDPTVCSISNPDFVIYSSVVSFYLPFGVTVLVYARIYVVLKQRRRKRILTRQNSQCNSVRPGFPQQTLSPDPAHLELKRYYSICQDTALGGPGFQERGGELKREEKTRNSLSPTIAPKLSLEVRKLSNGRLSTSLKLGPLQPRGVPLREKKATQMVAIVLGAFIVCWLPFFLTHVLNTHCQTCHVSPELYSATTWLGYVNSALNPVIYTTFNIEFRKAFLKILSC
#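 Cells plated overnight at 1500 cells/well, then exposed to library compounds with dopamine controls for 90 minutes at 37 degrees C. DiscoveRx reagent added for 30–60 minutes at room temperature; luminescence read, quantitative HTS format.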
# S2 tox – cell viability loss in ATXN counter-screen | S2 cells (HEK-293 line with an ATXN2-luciferase reporter) viability, CellTiter-Fluor protease fluorescence, 24 h | Potency, µM (doses to about 56.7 µM), most hits filed as cytotoxic | 400,000 compounds, 0.49% hits | AID 651635; further: nearly all actives have a fitted effect of over 40% in size
# DRD3 agonist – activates the human D3 dopamine receptor; D3R DiscoveRx beta-arrestin cells, luminescence, 90 min; AID 652048; P35462; max activation, %; 410,000 compounds, 0.58% hits; in the data active means max activation above about 30%
#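 Cells at 1500/well, incubated overnight, then treated with pinned compounds (dopamine as control) for 90 min at 37 degrees C. DiscoveRx reagent added for 30 - 60 minutes at room temperature; luminescence read.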
# TGFb inhibitor – TGF-b pathway inhibition; HepG2 CAGA-GFP TGF-b/SMAD3 reporter, GFP fluorescence, 18 h; TGF-beta stimulated, 500 pg/mL final; Potency, µM (top dose mostly 46.1 µM), actives largely listed as inhibitors; 410,000 compounds, 1.2% hits; AID 588855; further: nearly all actives have a fitted effect of over 65% in size
#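 HEPG2 CAGA-GFP, 1000 cells/well; 2 h settle, 37 C; cpd via pin tool; TGF-b 500 pg/mL final; 18 h, 37 C; GFP imaging ex488/em500-530; %Activity normalised to -TGF-b and +DMSO controls; CRC fit, curve class.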
# HepG2 viability – counter-screen for TGF-b inhibitors: cytotoxicity in HepG2 cells; HepG2 CAGA-GFP viability, ATP luminescence, 18 h; Potency, µM (titrated, usually from 46.1 µM), actives largely listed as cytotoxic; 410,000 compounds, 0.76% hits
#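 HepG2 CAGA-GFP cells (1000/well, DMEM with 1% FBS) received compound, then TGF-beta at 500 pg/mL final, and were incubated 18 hours at 37 degrees C. Viability was read by CellTiter-Glo luminescence. Media-only wells were set as complete cell-killing and DMSO as no toxicity.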
# A number is an active result; – = inactive; ? = inconclusive; · = no result given; ! = repeats disagree; [ ] = dose if it differs, or a comment. In the library only some 4.8% were active in any assay of this set; here they are far more common. Unless noted, the call rests on the fitted dose curve; in most records, active means well fitted curve in the direction sought with a large enough effect; inconclusive means small, poorly fitted or top-dose-only effect, or another doubt; inactive means no such curve, though single readings can be large; an effect the other way counts as inactive or inconclusive.
SMILES,ATXN2 expr inh,D3 antag,S2 tox,DRD3 agonist,TGFb inhibitor,HepG2 viability
COc1ccc(OC)c(NC(=O)Nc2cccc3ccccc23)c1,–,-57,–,–,–,–
O=C(N/N=C\c1cccc(F)c1)c1ccc(Cn2cc(Br)c([N+](=O)[O-])n2)o1,–[11.3 µM],-87,–,–,–,–
CCOC(=O)c1c(NC(=O)/C=C/C(=O)O)sc(C)c1-c1ccc(C(C)(C)C)cc1,–[11.3 µM],–,?,–,?,13µM
CCN1/C(=C(\O)c2ccccc2)C(=O)c2ccccc2S1(=O)=O,–,-56,–,–,–,–
CS(=O)(=O)N(Cc1ccccc1)c1ccc(C(=O)Nc2cccc(Cl)c2)cc1,–,·,·,–,16µM,11µM
Cc1cc(Cl)ccc1OCC(=O)N(Cc1ccc(N(C)C)cc1)CC1CCCO1 (configuration not stated),·,·,·,–,?,–
Cn1c(CCc2ccc(N)cc2)nc2ccccc21,–,-51,?,–,–,–
Cn1c(C(=O)NCc2ccc(F)cc2)cc2cc(S(=O)(=O)N3CCCCC3)ccc21,·,·,·,–,–,–
O=C(NC(c1ccccc1)c1ccc2ccccc2n1)C1CCN(Cc2ccc(Oc3ccccc3)cc2)CC1 (configuration not stated),–,?,?,–,?,–
CCc1cccc(NCc2ccccc2-c2nnc(-c3ccccc3Cl)o2)c1,–,·,–,–,–,–
O=C(O)CCCNc1cc(N2CCN(C(=O)c3ccco3)CC2)c2noc3c2c1C(=O)c1ccccc1-3,?,–,?,–,–,–
CCCCCCCC/C=C\CCCCCCCCN,–,·,–,–,·,·
CCCn1c(CCNc2nc(-c3cccc(Br)c3)cs2)nc2ccccc21,–,–,–,33,–,–
CC(C)(C)c1ccc(C(=O)C[n+]2ccc(Cl)c3ccc(Cl)cc32)cc1,·,·,·,·,?,–
Cc1cccc(N(C)S(=O)(=O)c2ccc(-c3cc(C)no3)s2)c1,–,–,–,–,11µM,–
CC12CCC(C(=O)N(CCCCN3CCN(Cc4ccccc4)CC3)C1=O)C2(C)C (configuration not stated),–,-74,–,–,–,–
O=C(COC(=O)Cc1ccccc1F)Nc1cccc(F)c1,–,–,–,–,–,–
COc1ccc(CCN(C)CCCC(C#N)(c2ccc(OC)c(OC)c2)C(C)C)cc1OC (configuration not stated),·,-88,·,·,·,·
C=CCN(c1ccc(C(=O)OC)cc1)S(=O)(=O)c1ccccc1,–,-76,–,–,–,–
COc1ccc(-c2[nH][nH]c(=O)c2NC(=O)c2ccccc2Br)cc1,–,-53,–,–,–,–
Cc1cc(=O)[nH]c(SCCCOc2ccc(F)cc2)n1,–,–,–,–,–,–
N#Cc1cn(CC(=O)N2CCCc3ccccc32)c2ccccc12,–,–,–,–,–,–
CCCCNC(=O)c1sc2ncnc(NCC3CCCO3)c2c1C (configuration not stated),·,·,–,·,·,·
O=C(Nc1c(-c2ccccc2)[nH][nH]c1=O)c1ccccc1,·,–,·,–,·,·
OC1(c2cccnc2)CCN(Cc2ccc3c(c2)CN(Cc2cccc(C(F)(F)F)c2)CCO3)CC1,·,·,–,·,·,·
SMILES,ATXN2 expr inh,D3 antag,S2 tox,DRD3 agonist,TGFb inhibitor,HepG2 viability
COc1ccc(-c2ccc3[nH]c4c(c3c2)CCN2C[C@@H]([C@H](C)O)[C@@H](N(C)C(=O)Nc3cc(Cl)cc(Cl)c3)C[C@@H]42)cc1,–,–,·,–,?,–
Cc1nc2c(OCc3cccc(Cl)c3)cccn2c1N(C)Cc1cccs1,?,–,?,–,?,11.2µM
O=C1CCCC(O)=C1C=NCc1ccccc1,4.7µM,–,–,–,–,–
CN(C)CCCN=c1c2ccccc2n(C)c2[nH]c(=O)n(C)c(=O)c12,17µM,·,·,·,·,·
C[C@]12CC[C@@H]3c4ccc(O)cc4CC[C@H]3[C@H]1[C@@H](O)[C@@H](O)[C@H]2O,–,·,·,·,·,·
COc1cc(=O)n2c(c1C(=O)N(C)Cc1ccsc1)CCN(Cc1c(C)nn(C)c1Cl)CC2,·,·,–,·,·,·
O=C(Nc1ccccc1)C1=C(c2ccccc2)S(=O)(=O)CCS1(=O)=O,5.6µM,-105,8.9µM,–,2.5µM,2.5µM
CC(C)C(C)C=CC(C)C1CCC2C3=CC=C4CC(O)CCC4(C)C3CCC21C (configuration not stated),–,·,·,·,·,·
COc1ncnc2c1ncn2CCCNCC(c1ccccc1)c1ccccc1,–,–,–,–,–,–
COC(=O)c1ccc(CN2C(=O)NC3(CCC(C)CC3)C2=O)cc1 (configuration not stated),–,–,–,–,–,–
COc1ccc(Cn2c(CO)cnc2SCc2cccc(C)c2)cc1,–,·,–,–,–,–
COc1ccc([C@H]2CC(=O)C=C(c3ccc(CNC(=O)OC(C)(C)C)cc3)C2)cc1,?,–,?,49,?,–
COc1ccc2c(c1)CC(C(=O)NCCN1CCN(c3cccc(C)c3C)CC1)CO2 (configuration not stated),–,·,–,47,–,–
O=[N+]([O-])c1cc(C(F)(F)F)ccc1NCCCCNS(=O)(=O)c1ccc(Cl)cc1,?,?,?,–,?,10µM
Cc1ccc(-n2c(Cc3cccn3C)nnc2SCC(=O)Nc2ccc3c(c2)OCO3)cc1,–,–,–,78.8,–,–
Cc1ccc(/C=C2\SC(=S)N(CCCC(=O)Nc3ccc(O)cc3)C2=O)cc1,10µM,–,–,–,–,–
O=C(/C=C/c1cccc(Cl)c1)c1nc2ccccc2[nH]1,?,-56,?,–,?,–
COc1ccc(CC(C)N2CCN(c3ccccc3OC)CC2)cc1OC (configuration not stated),–,-92.8,–,–,–,–
COc1cccc(NC(=O)C(C)n2c(=O)cc(C(F)(F)F)c3c(C)nn(C)c32)c1 (configuration not stated),–,·,–,–,–,–
COc1cn(CC(=O)Nc2ccc(F)cc2)c(CN2CCCCC2)cc1=O,·,·,·,–,–,–
Cc1cccc(NCc2nc3ccccc3n2CCOc2ccccc2C)c1,?,·,?,–,11.2µM,–
O=c1[nH]/c(=C/c2ccc3c(c2)OCO3)c(=O)[nH]/c1=C/c1ccc2c(c1)OCO2,·,·,·,·,–,–
Cc1cc[n+](CC#N)cc1,·,·,·,·,–,–
CCCCN(CCCC)C1=C(C(=O)c2ccccc2)N(CC)S(=O)(=O)c2ccccc21,–,·,–,–,–,–
CCN(CC)CCC(c1ccc2c(c1)OCO2)c1c(OC)cc(OC)c2c(C)cc(=O)oc12 (configuration not stated),·,·,·,·,–,–
